# Out of some 2,000 compounds screened, about 250 (12%) were called active. The sample as a whole holds a higher share of actives than the screen did. Unmarked numbers belong to inactive results. Rule as the data show it: active = hERG blockade below about -20% or above about 20%; inactive = in between.
# Biological target: Voltage-gated inwardly rectifying potassium channel KCNH2 (Homo sapiens) (UniProt Q12809)
# Assay: modulators of KCNH2 ion channel function, cellular (AID 376);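 also: 0% = buffer alone and 100% = reference blocker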
# Settings: hERG-expressing cells, channel activity single-concentration screen; concentration not given here
# Chain of Voltage-gated inwardly rectifying potassium channel KCNH2 (Homo sapiens) (Q12809 whole entry, looked up): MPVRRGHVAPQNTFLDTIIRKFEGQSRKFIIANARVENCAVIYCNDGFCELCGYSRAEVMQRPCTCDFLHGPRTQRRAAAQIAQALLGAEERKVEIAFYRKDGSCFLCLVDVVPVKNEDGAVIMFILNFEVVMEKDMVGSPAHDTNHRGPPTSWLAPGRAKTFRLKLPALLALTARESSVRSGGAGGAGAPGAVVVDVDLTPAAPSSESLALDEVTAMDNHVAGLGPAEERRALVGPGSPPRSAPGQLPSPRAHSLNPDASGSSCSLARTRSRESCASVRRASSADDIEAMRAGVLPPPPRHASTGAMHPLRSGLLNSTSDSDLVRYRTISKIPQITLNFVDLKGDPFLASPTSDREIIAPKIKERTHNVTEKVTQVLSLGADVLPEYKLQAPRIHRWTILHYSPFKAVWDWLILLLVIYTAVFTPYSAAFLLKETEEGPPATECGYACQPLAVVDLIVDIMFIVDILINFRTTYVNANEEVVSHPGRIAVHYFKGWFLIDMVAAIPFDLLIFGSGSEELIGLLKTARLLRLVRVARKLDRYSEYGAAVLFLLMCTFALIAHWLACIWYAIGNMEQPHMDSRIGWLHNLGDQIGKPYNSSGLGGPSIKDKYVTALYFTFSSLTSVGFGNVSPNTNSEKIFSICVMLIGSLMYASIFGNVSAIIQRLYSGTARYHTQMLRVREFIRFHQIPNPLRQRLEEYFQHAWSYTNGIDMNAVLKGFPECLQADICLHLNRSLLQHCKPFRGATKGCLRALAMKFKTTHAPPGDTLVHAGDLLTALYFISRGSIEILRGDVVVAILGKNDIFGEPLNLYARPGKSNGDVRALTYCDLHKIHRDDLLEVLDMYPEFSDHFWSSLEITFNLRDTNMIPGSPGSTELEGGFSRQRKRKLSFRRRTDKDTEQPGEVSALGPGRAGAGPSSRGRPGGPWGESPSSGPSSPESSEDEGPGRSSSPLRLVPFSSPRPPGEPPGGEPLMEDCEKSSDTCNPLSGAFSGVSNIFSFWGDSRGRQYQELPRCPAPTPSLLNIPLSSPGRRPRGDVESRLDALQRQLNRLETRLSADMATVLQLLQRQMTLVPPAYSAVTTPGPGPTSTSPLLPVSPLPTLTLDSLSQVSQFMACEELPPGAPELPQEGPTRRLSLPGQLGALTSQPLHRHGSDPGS
row,SMILES,hERG blockade
1,Cc1cccc(Cl)c1NCC(O)CN1CCN(C)CC1 (stereo not given),-2.1%
2,Nc1ccc(S(=O)(=[OH+])[NH2+]c2ncccn2)cc1.[Ag+],89.5% (active)
3,Cc1cccc(C(=O)O)c1CC1NCCC2c3ccccc3NC12 (stereo not given),32.1% (active)
4,CCOP1(=O)OCC2OC(n3cnc4c(N)ncnc43)C(O)C2O1 (stereo not given),5.38%
5,C[N+]1(C)CCOC(O)(c2ccccc2)C1 (stereo not given),17.7%
6,S=C1NCN2CCN(CC2)CNC(=S)C(=S)NCN2CCN(CC2)CNC1=S,17.9%
7,CC(CCc1nc2ccccc2s1)(c1ccc(O)cc1)c1ccc(O)cc1,24% (active)
8,CCN(CC)CCN1c2ccccc2Sc2ccc3ccccc3c21,28.5% (active)
9,Cc1cc(=Nc2ccc3c(c2)c(N)cc(C)[n+]3C)nc(N)n1C,30.2% (active)
10,O=C(O)C(Cc1ccc(O)c([N+](=O)[O-])c1)N1C(=O)c2ccccc2C1=O (stereo not given),-10.2%
11,OCCNC1c2cc(Cl)ccc2-c2c(Cl)cc(Cl)cc21 (stereo not given),46.9% (active)
12,Cn1c(=O)c2[nH]c(CCS)nc2n(C)c1=O,5.6%
13,Cc1ccc(C)c(C(=N)c2ccccc2Cc2ccccc2)c1,-12.5%
14,CN(C)CCCn1cnc2cc(Cl)c(Cl)cc21,5.34%
15,O=C(NCCO)c1ccc(Cl)cc1,5.8%
16,CCCCSCc1nc2nc(Cl)c(Cl)nc2[nH]1,-33.6% (active)
17,O=C(O)c1ccc(C(=O)Nc2cccc3ccccc23)c(C(=O)O)c1,-3.99%
18,NC(N)=NC(N)=Nc1ccc(S(=O)(=O)O)cc1,-3.84%
19,Clc1ccccc1NN(Cc1ccncc1)c1ccccc1Cl,9.21%
20,CC(CC(N)C(=O)O)C(=O)O (stereo not given),1.62%
21,Cn1cnc([N+](=O)[O-])c1Sc1nc(N)nc2c1ncn2Cc1ccccc1,37% (active)
22,BrC(c1cccc2ccccc12)c1cccc2ccccc12,-6.84%
23,CC(C(=O)c1ccccc1)C(c1ccccc1)N1CCOCC1 (stereo not given),-13.1%
24,O=C(O)c1ccc([N+](=O)[O-])c(P(=O)(O)O)c1,-6.85%
25,CC12CCC3c4ccc(OCC(=O)O)cc4CCC3C1CCC2=O (stereo not given),-7.52%

row,SMILES,hERG blockade
1,Cc1c(O)c(Br)c(C)c(O)c1Br (tested in a mixture with another compound),12.5%
2,NC(=O)SCC(=O)Nc1ccc2ncccc2c1,8.17%
3,C=CCNS(=O)(=O)c1ncnc2nc[nH]c12,-2.53%
4,Fc1cccc(CSc2ncnc3c2ncn3C2CCCS2)c1 (stereo not given),12.5%
5,CC(C)C1OC(=O)C=CC=CC=CC=CC=CCC(O)C(C)C(O)CC(O)CC(O)CC(O)CC(O)CC(O)CC(O)C=CC1C (stereo not given),5.61%
6,COc1ccc(C(=O)CCN(C)C)c2ccccc12,7.02%
7,Cc1cc(C)nc(SCCc2cccc[n+]2C)n1,71.5% (active)
8,CC(=O)Nc1ccccc1C=C1c2ccccc2-c2ccccc21,-13.9%
9,NS(=O)(=O)c1ccc(N=Nc2nc3[nH]cnc(=S)c3[nH]2)cc1,-16.4%
10,c1ccc(SCCc2ccncc2)cc1,5.61%
11,Nc1nc(N)c(-c2cccc(C(F)(F)F)c2)c(Cc2cccc(C(F)(F)F)c2)n1,11%
12,NCCCc1ccc2oc3ccccc3c2c1,29.2% (active)
13,O=C(O)CCc1nc(-c2ccccc2)c(-c2ccccc2)o1,1.96%
14,Cc1c[n+](=O)c2ccccc2n1[O-],-5%
15,CSc1nnnc2ccccc12,8.81%
16,Nc1nc2c(ncn2C2CCC(CO)O2)c(=O)n1C(=O)c1ccccc1 (stereo not given),-28.6% (active)
17,CN(C)S(=O)(=O)c1nc(Cl)c2[nH]cnc2n1,-2.43%
18,O=C(O)c1cc(-c2ccc(-c3ccc(-c4cc(C(=O)O)c5cc(Cl)ccc5n4)cc3)cc2)nc2ccc(Cl)cc12,-1.3%
19,CCc1ccc2c(c1)N(CC(C)CN(C)C)c1ccccc1S2 (stereo not given),25.4% (active)
20,O=C(Cn1ccc(=O)[nH]c1=O)Nc1ccc(C(=O)O)c(O)c1,-7.44%
21,O=C1c2ccccc2C(=O)N1CC1(C(=O)O)NCCS1(=O)=O (stereo not given),4.44%
22,c1ccc2c(CSCc3cccc4ccccc34)cccc2c1,13.9%
23,CCN1CCC(O)(C(C(=O)O)c2ccccc2)CC1 (stereo not given),4.76%
24,COc1ccc(N(CC(=O)O)N=O)cc1,1.49%
25,C[N+]1(CCCC[N+]2(C)CCCCCCC2)CCCCCCC1,13.6%

row,SMILES,hERG blockade
1,NC(=O)NC(=O)C1CCCCC1C(=O)O (stereo not given),-24.9% (active)
2,Cc1[nH]c2ccccc2c1-c1cc(-c2cc(-c3c(C)[nH]c4ccccc34)on2)no1,-7.59%
3,CC12CCC(O)CC1=CCC1C2CCC2(C)C1CCC2N(CCO)CCO (stereo not given),-0.272%
4,Cn1cnc([N+](=O)[O-])c1SCC(=O)O,2.91%
5,Oc1ccc(Cc2cc(Cl)cc(Cl)c2O)cc1Cl,45.1% (active)
6,Nc1nc(SCc2ccccc2[N+](=O)[O-])c2[nH]cnc2n1,-11.5%
7,O=C(O)CCC(=O)c1ccc2ccc3cccc4ccc1c2c34,-66.6% (active)
8,O=C(O)c1nn(-c2ccc(Cl)cc2)c2c1C(=O)c1ccccc1C2=O,26% (active)
9,CC1(C)OC2COC(c3[nH]nc4c(=O)[nH]c(=O)[nH]c34)C2O1 (stereo not given),16.5%
10,Cc1ccc(S(=O)(=O)NC(=O)OC23COCN2COC3)cc1,-18.8%
11,O=c1c2ccccc2sc2c(CO)ccc(NCCN3CCCCC3)c12,46% (active)
12,O=C(O)CCNc1ncnc2nc[nH]c12,14%
13,CC(=O)Nc1ccc(Cc2ccc3[nH]c(=O)cc(C)c3c2)cc1,0.318%
14,NC(=S)SCCC(=O)O,0.17%
15,O=C(CON1C(=O)c2ccccc2C1=O)c1ccccc1,13.2%
16,Oc1ccc(CNCc2ccccc2)c2cccnc12,7.55%
17,CC(N)(Cc1c[nH]c2ccccc12)C(=O)O (stereo not given),-24.5% (active)
18,O=C(O)C(Cc1ccccc1)N1C(=O)c2ccccc2C1=O (stereo not given),13.1%
19,O=C1c2ccccc2C(=O)N1c1ccc(Cc2ccc(N3C(=O)c4ccccc4C3=O)cc2)cc1,-0.893%
20,CCC1=C(CC2NCCc3ccccc32)CC2c3cc(OC)c(OC)cc3CCN2C1 (stereo not given),47.5% (active)
21,O=C(O)C(Br)C(Br)c1ccccc1[N+](=O)[O-] (stereo not given),-1.11%
22,O=C(Nc1cccc(Cl)c1)Nn1cnnc1,10.3%
23,CC(=O)NC(Cc1c[nH]c2ccccc12)C(=O)O (stereo not given),2.72%
24,OC(c1cc(C(F)(F)F)nc2c(Cl)cc(Cl)cc12)C1CCCCN1 (stereo not given),28.7% (active)
25,COC1C=COC2(C)Oc3c(C)c(O)c4c(O)c(cc(O)c4c3C2=O)NC(=O)C(C)=CC=CC(C)C(O)C(C)C(O)C(C)C(OC(C)=O)C1C (stereo not given),8.1%

row,SMILES,hERG blockade
1,CC(CN(C)C)C(=O)c1ccccc1C(=O)O (stereo not given),0.354%
2,CC(=O)C1(N=Nc2ccc(S(N)(=O)=O)cc2)CCOC1=O (stereo not given),-10.6%
3,O=C(O)CCCN1CCCCC1,-19.4%
4,NCC1OC(n2cnc3c(N)ncnc32)CC1O (stereo not given),-23.5% (active)
5,O=C(O)c1cc(=O)[nH]c(SCc2ccccc2)n1,0.275%
6,N#CC(=NCCO)C1=C(O)c2ccccc2C1=O,-3.02%
7,O=S(=O)(O)c1ccc(N=Nc2ccccc2)cc1,-15.7%
8,CC(=O)Nc1ccc(S(=O)(=O)N=S(C)C)cc1,14.2%
9,O=S(=O)(O)c1cc(S(=O)(=O)O)c2c(N=Nc3cccc4ccccc34)c(O)ccc2c1,14.2%
10,NC(=O)C1CCCN1Cc1ccc2c(c1)OCO2 (stereo not given),-14.4%
11,OC(C1=CC(=Cc2ccncc2)c2ccccc21)c1ccncc1 (stereo not given),1.87%
12,CC(C)C12CCC3(CCC4C(C)(C(=O)O)CCCC4(C)C3C1)C(CN)C2 (stereo not given),-4.91%
13,O=C(O)CC1(CC(=O)O)Nc2ccccc2SC1=O,-18.2%
14,Cc1ncc(CN=Cc2ccc(Cl)cc2)c(N)n1,6.55%
15,Cc1nc2ccccc2nc1-c1ccc(N=[N+]([O-])c2ccc(-c3nc4ccccc4nc3C)cc2)cc1,1.15%
16,O=[N+]([O-])c1ccc2c(c1)c(S(=O)(=O)O)cc1nonc12,-6.88%
17,Cc1nc([N+](=O)[O-])cn1-c1nc2ccccn2c1[N+](=O)[O-],-4.23%
18,Cn1c(=O)c2c(ncn2CN2CCN(Cn3cnc4c3c(=O)n(C)c(=O)n4C)CC2)n(C)c1=O,0.775%
19,CN(CCO)Cc1ncccc1O,-0.376%
20,O=P(O)(O)OC1OC(CO)C(O)C(O)C1O (stereo not given),-24.6% (active)
21,N#Cc1c(NC(=O)C(F)(F)F)sc2c3c(=O)c4ccccc4c(=O)c=3oc3ccccc3c12,59% (active)
22,O=C(O)c1ccc(NC(c2ccccc2)c2ccc3cccnc3c2O)cc1 (stereo not given),-7.8%
23,c1ccc(COC2NCCN2Cc2ccccc2)cc1 (stereo not given),7.69%
24,OCC1OC(N2CCN(C3OC(CO)C(O)C(O)C3O)CC2)C(O)C(O)C1O (stereo not given),-5.49%
25,O=C(O)c1cc(-c2ccc3cc4c(cc3c2)OCO4)nc2ccccc12,17.2%

# From PubChem BioAssay AID376 (PDSP, 2006)
